Source: PubChem BioAssay AID463198 (Broad Institute, 2010)
Some of the results follow. Values without a mark were called inactive. The source made the active and inactive calls.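 The calls were made as follows: active = fitted AC50 no greater than ten times the top concentration tested (cut at about 17 µM in these data); inconclusive = flat fit with 30 to 70% signal change, or an unreliable fit; inactive = AC50 beyond ten times the top concentration tested.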

assay: DNA intercalators displacing acridine orange, dose response, counter-screen for LANA–histone interaction inhibitor project, biochemical, fluorescence polarization, cell-free (AID 463198); conditions: acridine orange-DNA binding

Row | Compound | AC50
1 | Cc1nn(C)cc1N1C(=O)c2cccc3c(N)ccc(c23)C1=O | 4.91 µM (active)
2 | CN1C(=O)c2cccc3c(N)ccc(c23)C1=O | 7.65 µM (active)
3 | COc1ccc(C2C=C(c3ccc(Br)cc3)Nc3nc(NS(C)(=O)=O)nn32)cc1 (centres undefined) | > 35 µM
4 | O=S(=O)(Nc1cc(Cl)ccc1N1CCOCC1)c1ccccc1Cl | > 35 µM
